Of roughly 7,900 targets only a part is listed; those with a hit were picked by preference. About 0.6% of all pairs of compound and target were hits. A number with no mark means an inactive call.
Legend:
Test in all cases: log2 fold change, soluble protein after heating vs DMSO (PISA); higher = thermal stabilisation; K562 cells, 10 uM, 30 min; active = over 0.2 and 3.5 SD of the protein, either way, in both replicates (recomputed)
[1] = compound: CC1=C(C=C(C=C1)NC(=O)C2=CC(=CC=C2)C(C)(C)C#N)NC3=CC4=C(C=C3)N=CN(C4=O)C
Outline: (§1)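 K562 cells at 2×10^6 cells/mL were treated for 30 min with 10 μM compound, and aliquots were heated for 3 min over 48°C-58°C before pooling. Extraction used PBS with 0.5% NP-40 at 4°C, and soluble protein was the supernatant after 21,000xg for 90 min, measured by TMTpro 16plex LC-MS/MS with channel sums equalised. Thermal stability values, relative to control samples and from duplicates, are log2 fold changes.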

[2] = compound: CC1=C(C=C(C=C1)NC(=O)C2=CC(=CC=C2)N(C)C)NC(=O)C3=CC=C(C=C3)O
Outline: as §1

[3] = compound: CC1=CC=C(C=C1)SC2=C3C=C(SC3=CN=C2)C(=O)N
Outline: as §1

[4] = compound: CCCCN(Cc1ccc(C(=O)NO)cc1)C(=O)Nc1ccccc1 [Nexturastat A]
Outline: as §1

[5] = compound: CCCS(=O)(=O)Nc1ccc(F)c(C(=O)c2c[nH]c3ncc(-c4ccc(Cl)cc4)cc23)c1F [vemurafenib]
Outline: as §1

[6] = compound: CCCS(=O)(=O)Nc1ccc(F)c(C(=O)c2c[nH]c3ncc(Cl)cc23)c1F
Outline: as §1

[7] = compound: CCCc1cc(C)[nH]c(=O)c1CNC(=O)c1cc(-c2ccnc(N3CCN(C)CC3)c2)cc2c1cnn2C(C)C
Outline: as §1

[8] = compound: CCN(CCCOc1ccc2c(Nc3cc(CC(=O)Nc4cccc(F)c4)[nH]n3)ncnc2c1)CCOP(=O)(O)O [barasertib]
Outline: as §1

[9] = compound: CC1=NC(=CC=C1)C2=C(N=C(N2)C(C)(C)C)C3=CC4=NC=CN=C4C=C3
Outline: as §1

[10] = compound: CCN(CC)Cc1ccc2cc(COC(=O)Nc3ccc(C(=O)NO)cc3)ccc2c1 [givinostat]
Outline: as §1

Sequence of UniProt P25208 (P25208 whole entry, looked up): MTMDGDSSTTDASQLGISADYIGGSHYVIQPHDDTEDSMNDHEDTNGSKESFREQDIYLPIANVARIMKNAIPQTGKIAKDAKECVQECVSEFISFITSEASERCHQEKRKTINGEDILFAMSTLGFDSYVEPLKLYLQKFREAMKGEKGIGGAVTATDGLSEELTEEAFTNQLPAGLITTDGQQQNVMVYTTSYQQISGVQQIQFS
Sequence of UniProt P55209 (P55209 whole entry, looked up): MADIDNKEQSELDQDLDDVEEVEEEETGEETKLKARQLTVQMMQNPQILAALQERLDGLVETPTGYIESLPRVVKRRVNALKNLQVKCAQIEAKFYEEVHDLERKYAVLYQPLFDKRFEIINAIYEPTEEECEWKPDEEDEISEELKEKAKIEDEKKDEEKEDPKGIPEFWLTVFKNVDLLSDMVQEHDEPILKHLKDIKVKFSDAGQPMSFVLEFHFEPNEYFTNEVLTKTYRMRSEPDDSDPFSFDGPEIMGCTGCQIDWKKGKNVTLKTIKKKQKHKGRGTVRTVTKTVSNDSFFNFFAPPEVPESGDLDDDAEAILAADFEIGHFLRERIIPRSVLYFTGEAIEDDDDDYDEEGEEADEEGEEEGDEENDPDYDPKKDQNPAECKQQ
Sequence of UniProt Q7Z3U7 (Q7Z3U7 whole entry, looked up): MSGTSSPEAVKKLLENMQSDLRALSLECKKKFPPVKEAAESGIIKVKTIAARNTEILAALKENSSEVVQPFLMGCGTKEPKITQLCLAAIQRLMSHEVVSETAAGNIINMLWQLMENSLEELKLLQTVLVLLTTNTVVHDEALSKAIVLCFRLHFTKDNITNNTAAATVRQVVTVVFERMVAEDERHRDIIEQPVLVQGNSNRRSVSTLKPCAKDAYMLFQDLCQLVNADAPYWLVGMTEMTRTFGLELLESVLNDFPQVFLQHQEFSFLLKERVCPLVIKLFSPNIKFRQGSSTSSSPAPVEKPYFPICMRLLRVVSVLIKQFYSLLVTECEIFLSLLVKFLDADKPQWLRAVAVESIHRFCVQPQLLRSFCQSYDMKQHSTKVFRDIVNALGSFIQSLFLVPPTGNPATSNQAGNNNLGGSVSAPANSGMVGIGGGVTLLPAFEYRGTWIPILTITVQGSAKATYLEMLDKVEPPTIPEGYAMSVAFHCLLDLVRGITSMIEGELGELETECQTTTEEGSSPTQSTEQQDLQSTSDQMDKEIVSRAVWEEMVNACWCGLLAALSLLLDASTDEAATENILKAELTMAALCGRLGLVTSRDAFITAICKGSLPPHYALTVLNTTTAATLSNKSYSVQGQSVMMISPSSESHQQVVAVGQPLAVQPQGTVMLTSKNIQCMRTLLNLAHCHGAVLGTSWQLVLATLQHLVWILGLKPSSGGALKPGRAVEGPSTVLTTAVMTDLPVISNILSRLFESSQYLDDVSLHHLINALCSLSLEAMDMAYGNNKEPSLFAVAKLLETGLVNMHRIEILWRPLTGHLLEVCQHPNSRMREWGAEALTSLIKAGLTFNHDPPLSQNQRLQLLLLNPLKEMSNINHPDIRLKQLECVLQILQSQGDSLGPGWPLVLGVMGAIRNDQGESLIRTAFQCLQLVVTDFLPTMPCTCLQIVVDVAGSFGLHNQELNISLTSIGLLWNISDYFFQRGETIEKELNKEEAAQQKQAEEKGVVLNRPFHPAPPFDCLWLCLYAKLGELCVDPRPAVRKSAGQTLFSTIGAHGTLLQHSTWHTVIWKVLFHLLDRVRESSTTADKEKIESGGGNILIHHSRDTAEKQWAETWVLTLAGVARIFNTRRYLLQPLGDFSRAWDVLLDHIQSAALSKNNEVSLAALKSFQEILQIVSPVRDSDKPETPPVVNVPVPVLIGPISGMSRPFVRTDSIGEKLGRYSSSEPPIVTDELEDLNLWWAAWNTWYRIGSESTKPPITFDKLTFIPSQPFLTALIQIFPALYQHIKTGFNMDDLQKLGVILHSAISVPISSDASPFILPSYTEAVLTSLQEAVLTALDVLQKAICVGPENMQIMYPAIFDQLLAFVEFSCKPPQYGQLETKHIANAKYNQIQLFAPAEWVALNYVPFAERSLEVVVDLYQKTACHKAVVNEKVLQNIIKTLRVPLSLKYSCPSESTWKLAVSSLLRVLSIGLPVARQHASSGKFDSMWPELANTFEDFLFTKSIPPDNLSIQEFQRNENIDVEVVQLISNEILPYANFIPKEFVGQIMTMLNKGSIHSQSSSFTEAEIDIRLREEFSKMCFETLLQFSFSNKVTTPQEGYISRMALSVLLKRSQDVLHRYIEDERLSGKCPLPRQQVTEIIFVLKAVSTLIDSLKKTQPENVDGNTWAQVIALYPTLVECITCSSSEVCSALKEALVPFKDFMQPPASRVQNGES
Sequence of UniProt P0C024 (P0C024 whole entry, looked up): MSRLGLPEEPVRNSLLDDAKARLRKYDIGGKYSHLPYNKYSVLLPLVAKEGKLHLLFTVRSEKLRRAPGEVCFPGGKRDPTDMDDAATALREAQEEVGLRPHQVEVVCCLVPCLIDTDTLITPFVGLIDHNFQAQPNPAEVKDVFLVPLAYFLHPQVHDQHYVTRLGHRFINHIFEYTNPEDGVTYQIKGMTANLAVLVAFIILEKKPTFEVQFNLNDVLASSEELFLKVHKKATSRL
Sequence of UniProt Q9HCD5 (Q9HCD5 whole entry, looked up): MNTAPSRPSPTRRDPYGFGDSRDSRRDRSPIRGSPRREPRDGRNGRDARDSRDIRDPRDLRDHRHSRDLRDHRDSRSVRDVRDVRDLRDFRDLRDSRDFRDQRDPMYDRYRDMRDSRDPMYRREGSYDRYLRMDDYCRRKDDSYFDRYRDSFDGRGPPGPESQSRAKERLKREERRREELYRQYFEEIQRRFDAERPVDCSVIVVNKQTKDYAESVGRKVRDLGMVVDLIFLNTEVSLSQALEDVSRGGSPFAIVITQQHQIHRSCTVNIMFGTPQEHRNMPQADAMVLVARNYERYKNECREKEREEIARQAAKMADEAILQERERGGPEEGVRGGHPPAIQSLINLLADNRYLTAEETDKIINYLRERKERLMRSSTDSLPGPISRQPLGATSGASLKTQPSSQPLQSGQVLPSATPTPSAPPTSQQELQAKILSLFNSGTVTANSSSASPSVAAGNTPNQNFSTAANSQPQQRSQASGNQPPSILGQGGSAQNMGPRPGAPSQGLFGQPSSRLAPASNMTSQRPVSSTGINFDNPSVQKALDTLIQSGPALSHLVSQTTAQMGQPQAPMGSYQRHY
Sequence of UniProt O75607 (O75607 whole entry, looked up): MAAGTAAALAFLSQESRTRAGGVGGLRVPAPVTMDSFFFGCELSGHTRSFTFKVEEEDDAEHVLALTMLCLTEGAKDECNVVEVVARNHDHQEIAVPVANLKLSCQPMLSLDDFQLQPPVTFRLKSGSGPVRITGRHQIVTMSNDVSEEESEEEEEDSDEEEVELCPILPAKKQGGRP
Sequence of UniProt Q4G0T1 (Q4G0T1 whole entry, looked up): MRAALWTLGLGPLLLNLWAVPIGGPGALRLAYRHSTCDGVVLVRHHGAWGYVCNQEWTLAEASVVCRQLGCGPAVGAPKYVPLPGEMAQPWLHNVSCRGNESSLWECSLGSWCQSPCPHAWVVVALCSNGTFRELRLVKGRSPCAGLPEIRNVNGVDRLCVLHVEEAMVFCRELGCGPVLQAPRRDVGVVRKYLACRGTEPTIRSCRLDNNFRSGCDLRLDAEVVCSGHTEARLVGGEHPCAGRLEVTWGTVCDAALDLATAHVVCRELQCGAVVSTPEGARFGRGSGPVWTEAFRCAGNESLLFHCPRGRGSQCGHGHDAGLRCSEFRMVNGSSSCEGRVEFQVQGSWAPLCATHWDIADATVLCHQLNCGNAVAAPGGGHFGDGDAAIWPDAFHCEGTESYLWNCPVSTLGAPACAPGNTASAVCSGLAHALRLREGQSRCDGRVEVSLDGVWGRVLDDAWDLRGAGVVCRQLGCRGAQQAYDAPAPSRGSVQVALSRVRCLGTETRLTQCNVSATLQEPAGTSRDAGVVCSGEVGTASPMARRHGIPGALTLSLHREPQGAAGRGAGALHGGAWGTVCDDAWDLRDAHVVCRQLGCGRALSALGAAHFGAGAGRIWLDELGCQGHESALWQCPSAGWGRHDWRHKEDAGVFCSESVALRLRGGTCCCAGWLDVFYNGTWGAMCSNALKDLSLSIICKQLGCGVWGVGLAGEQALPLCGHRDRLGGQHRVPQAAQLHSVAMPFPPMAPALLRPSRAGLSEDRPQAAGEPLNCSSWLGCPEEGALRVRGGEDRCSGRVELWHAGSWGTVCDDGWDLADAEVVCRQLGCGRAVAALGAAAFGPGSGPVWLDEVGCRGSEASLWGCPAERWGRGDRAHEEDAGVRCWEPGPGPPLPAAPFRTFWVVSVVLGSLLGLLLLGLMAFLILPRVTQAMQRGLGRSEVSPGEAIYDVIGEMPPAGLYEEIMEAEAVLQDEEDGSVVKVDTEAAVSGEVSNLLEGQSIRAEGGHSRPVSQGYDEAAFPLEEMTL
Sequence of UniProt O43913 (O43913 whole entry, looked up): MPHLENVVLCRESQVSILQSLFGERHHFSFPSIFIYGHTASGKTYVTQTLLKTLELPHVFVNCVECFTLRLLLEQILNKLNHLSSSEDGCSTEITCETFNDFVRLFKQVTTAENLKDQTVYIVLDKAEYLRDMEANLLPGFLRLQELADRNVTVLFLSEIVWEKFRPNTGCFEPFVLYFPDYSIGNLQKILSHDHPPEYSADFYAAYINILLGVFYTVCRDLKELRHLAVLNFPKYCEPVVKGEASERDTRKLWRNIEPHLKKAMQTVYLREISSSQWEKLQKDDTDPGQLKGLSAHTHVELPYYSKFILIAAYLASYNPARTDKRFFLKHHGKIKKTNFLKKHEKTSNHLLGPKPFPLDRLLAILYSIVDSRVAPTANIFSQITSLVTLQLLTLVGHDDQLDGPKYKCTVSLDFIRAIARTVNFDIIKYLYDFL
Sequence of UniProt O75251 (O75251 whole entry, looked up): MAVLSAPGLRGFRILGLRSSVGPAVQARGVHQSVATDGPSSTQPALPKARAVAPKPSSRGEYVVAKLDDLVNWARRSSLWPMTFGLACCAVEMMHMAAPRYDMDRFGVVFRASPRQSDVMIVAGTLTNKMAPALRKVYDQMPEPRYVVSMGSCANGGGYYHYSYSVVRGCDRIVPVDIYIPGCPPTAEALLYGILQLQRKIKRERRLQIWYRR

Target | log2 fold change [1] | log2 fold change [2] | log2 fold change [3] | log2 fold change [4] | log2 fold change [5] | log2 fold change [6] | log2 fold change [7] | log2 fold change [8] | log2 fold change [9] | log2 fold change [10]
MTHFD1, A0A384N5Y3 | 0.036 | -0.107 | -0.055 | 0.013 | 0.088 | 0.058 | -0.035 | 0.044 |  | 
NA isoform 3 (UniProt Q4G0T1) | -0.007 | 0.035 | 0.008 |  | 0.005 | -0.077 | -0.012 | 0.179 | -0.057 | -0.009
NANS (UniProt Q9NR45) | 0.063 | -0.02 | 0.035 | -0.196 | -0.001 | 0.026 | 0.007 | 0.01 | 0.007 | -0.025
MON2 isoform 5 (UniProt Q7Z3U7) | -0.002 | -0.009 | -0.036 | 0 | 0.017 | 0.085 | 0.046 | 0.039 | 0.018 | 0.029
NCKAP1 isoform 2 (UniProt Q9Y2A7) | 0.039 | 0.009 | 0.004 | 0.02 | 0.036 | 0.015 | 0.064 | -0.009 | 0.033 | 0.021
OSBPL3 (UniProt Q9H4L5) | 0.35 | 0.04 | 0.006 | 0.471 | -0.267 | -0.09 |  |  | -0.062 | -0.204
NCOA5 (UniProt Q9HCD5) | 0.076 | 0.134 | 0.099 |  |  | -0.096 |  |  | -0.315 | 0.08
ORC3 isoform 2 (UniProt Q9UBD5) | -0.027 | -0.056 | 0.146 | -0.124 | 0.012 | 0.143 | 0.044 | 0.178 | 0.075 | 0.145
NUDT7 (UniProt P0C024) | 0.016 | -0.021 |  | 0.014 |  |  |  | 0.666 (active) | 0.197 | 0.017
NCBP2AS2 (UniProt Q69YL0) | 0.069 | 0.017 | 0.162 |  | -0.039 | 0.037 | -0.096 | 0.072 |  | -0.146
PAFAH2 (UniProt Q99487) | -0.09 | 0.006 | 0.019 |  | 0.093 | -0.015 |  | -0.044 | -0.038 | 0.059
NDUFS7 (UniProt O75251) | 0.008 | 0.004 | 0.017 | -0.019 | -0.025 | 0.028 | -0.039 | 0.016 | 0.025 | 0.113
NA, A0A2R8Y3M9 | -0.126 | 0.546 | 0.225 |  |  | -0.086 |  | -0.138 | 0.178 | 
NAP1L1 (UniProt P55209) | 0.042 | 0.005 | -0.002 | -0.003 | 0.04 | 0.011 | 0.028 | 0.061 | 0.035 | -0.08
MT-ND1 (UniProt P03886) | -0.002 | 0.028 | -0.008 | 0.021 | 0.168 | 0.208 | 0.019 | 0.127 | -0.034 | 0.057
MRPS26 (UniProt Q9BYN8) | 0.021 | -0.083 | 0.002 | 0.075 | -0.004 | 0.049 | -0.056 | 0.026 | -0.03 | 0.098

Target | log2 fold change [1] | log2 fold change [2] | log2 fold change [3] | log2 fold change [4] | log2 fold change [5] | log2 fold change [6] | log2 fold change [7] | log2 fold change [8] | log2 fold change [9] | log2 fold change [10]
NDFIP1 (UniProt Q9BT67) | -0.366 | -0.125 |  | 0.048 | 0.268 |  | -0.15 | -0.011 | -0.1 | -0.046
MYLK (UniProt Q15746) | 0.832 (active) | 0.108 | -0.013 |  | 0.081 | -0.01 | -0.154 | 0.032 | 0.202 | -0.132
NPM3 (UniProt O75607) | 0.003 | -0.004 | -0.005 |  | -0.04 | 0.041 | -0.015 | -0.083 | -0.056 | 0.019
NECTIN2 isoform 2 (UniProt Q92692) | -0.037 | 0.011 |  | 0.17 | 0.033 |  | -0.028 | 0.005 | -0.104 | 0.054
MYSM1 (UniProt Q5VVJ2) | 0.067 | -0.298 |  |  |  |  |  | -0.114 | 0.006 | 
MRPS24 (UniProt Q96EL2) | -0.01 | -0.037 | 0.047 | 0.095 | -0.065 | 0.057 | -0.016 | -0.024 | -0.003 | -0.035
NFYB (UniProt P25208) | -0.012 | -0.118 | -0.023 |  | 0.026 | 0.025 | 0.044 | 0.049 | 0.025 | -0.012
MRPS12 (UniProt O15235) | -0.034 | -0.094 | 0.054 | 0.201 | -0.146 | 0.032 | -0.002 | -0.054 | -0.069 | 0.077
MON1B (UniProt Q7L1V2) | 0.064 | -0.003 | 0.071 | -0.058 | -0.005 | 0.032 | -0.036 | 0.005 | 0.019 | 0.024
NCOA7 (UniProt Q8NI08) | 0.068 | -0.045 | 0.015 | 0.012 | 0.008 | -0.005 | 0.024 | 0.009 | 0.016 | 0.045
NUDT21 (UniProt O43809) | 0.052 | 0.077 | -0.007 | 0 | 0.02 | -0.053 | -0.013 | -0.023 | 0.019 | -0.033
MRFAP1 (UniProt Q9Y605) | -0.073 | -0.011 | 0.101 |  | -0.148 | 0.046 | 0.009 | 0.036 | -0.045 | 0.017
MON1A (UniProt Q86VX9) | 0.055 | 0.004 | -0.061 | 0.015 |  | -0.011 | 0.009 | 0.065 | 0.061 | 0.008
MTFR1L (UniProt Q9H019) | 0.082 | -0.006 | 0.008 | -0.027 | 0.048 | 0.116 |  | -0.026 | -0.122 | 0.031
ORC5 (UniProt O43913) | -0.193 | -0.089 | 0 |  | 0.058 | 0.058 | 0.058 | 0.025 | -0.038 | -0.009
NGLY1 (UniProt Q96IV0) | -0.034 | -0.039 | 0.052 | 0.102 | 0.009 | 0.026 | 0.016 | 0.024 | -0.016 | 0.036

From the supplement of paper PMC10849652
